According to the supplement of paper PMC6555819:

system: FXR:RXRa (NR concentration 270 nM, RXRa partner concentration 90 nM); assay: PBM binding z-score (relative to random genomic background probes); higher = stronger binding; sequences stand for … in GC…GCGATTGACAGCGTAGAATGAAGG
How it was run: (§1)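 On custom Agilent 4×180K arrays, double-stranded probes with 34-nt variable regions carried direct-repeat seeds, single-nucleotide variants, half-site ablations or random human genomic background. Ligand-free nuclear receptor dimers were applied for 1 h, and binding was read with antibodies against each partner (one per run). Binding z-scores come from regression-normalized fluorescence, with the random background probes as reference.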

| Sequence | PBM binding z-score |
| --- | --- |
| AGTCAAAGTTCATCTAGGTAACGTATGATATGCT | 6.72 |
| CAAACTAGGTGAAGAGGTCAAAGTCCGCTTCCCG | 4.89 |
| CCTATTTGGTCAAGGTCACACACGCTATAGGTAC | 4.34 |
| AGAATGAGGTTGTACGTAGATCAGGGAAGAAAGT | -0.0554 |
| GTACCAAGGTGAATAGGTCGTTAATGAGTAGGCG | 0.719 |
| CCTAGCAGGCCAATCTGGGTCACACAAGGCTTGA | 1.88 |
| AACTCTAGGTAAAAGTTCAGTGAATCCCGAGGAT | 1.13 |
| TTACCAAGGTGAAGGTCGTTGTTCCCTCTGTAGA | 1.41 |
| CCGACTGGTGCAGAAAGGTTACCATACCATCCGG | 0.086 |
| TCTATTAGTTGATGGGCAACCGACGAGTCCGTTT | 0.353 |
| GCTTACGGGTCAAAGGTTATTGCATGAATAGAAT | 7.79 |
| TCTTGTAGATCAAAGGTTAAGAACGCCGAAGCCT | 2.02 |
| TCAGACAGGTGAAGGTAACTCATGTACGCAGTCG | 0.849 |
| GCTATTAGTAGAAAGGGCAACCGAATGATTCTCG | -0.219 |
| CCAGACAGGTGAAAGGTAAGTCAGTCTGGTACGC | 0.207 |
| ACTCGGAGGACAAAGGTCAGAGATACGCCAGTGA | 4.21 |
| AGAATGAGGTTACCAAAGATCAGGGCAACGCTTG | 2.12 |
| CCGACTGGGGCAAAGGTTAGCATACTCAGTACGA | 0.945 |
| ATCTCTAAGTAAAGATAGTTCAGTGAATGCAAAT | 0.825 |
| GCTATTAGTTGAAAGGGCTACCGAATGATTCTCG | -0.348 |

| Sequence | PBM binding z-score |
| --- | --- |
| TCTTGTCGATCAATAGAGGTTAAGAAAGTGCGCT | 0.786 |
| ATCTCTTGGTAAAAGTTCAGTGAATCCCGAGGAT | 0.493 |
| CTAACTAGGTCAAGGACAGTGAATCTCCGCACGC | 3.07 |
| AGAATGAGGTTATTAAAATCAGGGAATTGCGGTC | 1.11 |
| ACAAGCAGGCCAAGGGTCACTCAAGATTAGTCCG | 2.26 |
| GATACAGGGTCAAGGCCCGAGTACGCGTATTGAT | 6.52 |
| ACTATTAGTTGACTTAGTGCAACCGATACGACGC | -0.217 |
| CCGAGTAGGTTATGGGGCAGTCAGGCAACGGTGA | 0.0419 |
| CCTACTGGGCCATTCAGAGGCCATTGATCATATG | -0.101 |
| ATCTCTGGGTAAGACTCAGTTCAGTGAAGAACGC | 0.0881 |
| TCGAGTTGGTCACGGAGGTCACACACGACGGGTA | 3.27 |
| TTACCAAGGTGAACGTCGTTGATCCCTCTGTAGA | 0.766 |
| TCATATAGGTAAAGGTGAAAGTCGAACGATATGA | 0.768 |
| CTACTAAGGTGAACAAGGTCGTTGATTACTATTC | 1.84 |
| ATCTCTAGGCAAAAGTTCAGTGAATCCCGAGGAT | 0.235 |
| CAAACTAGGTCAAGGTAAAAGTCGGTTTGTGCCA | 3.54 |
| CAAACTAGGTCAGGGTCAAAGTCGGTTTGTGCCA | 5.97 |
| ATATGTAGGTTACAACCGGGTCATTCAGGCTATG | 2.4 |
| AGTCAATGTTCAGGACGAGGTAACGTAAAGCACG | -0.0403 |
| ATATGTAGGTTAAGGGTCATCCAGGTTGGTTCGC | 4.92 |

system: LXRa:RXRa (NR concentration 270 nM, RXRa partner concentration 90 nM); assay: as above
How it was run: as §1

| Sequence | PBM binding z-score |
| --- | --- |
| AGTCAAAGTTCATCTAGGTAACGTATGATATGCT | 5.89 |
| CAAACTAGGTGAAGAGGTCAAAGTCCGCTTCCCG | 4.87 |
| CCTATTTGGTCAAGGTCACACACGCTATAGGTAC | 4.04 |
| AGAATGAGGTTGTACGTAGATCAGGGAAGAAAGT | 0.156 |
| GTACCAAGGTGAATAGGTCGTTAATGAGTAGGCG | 0.484 |
| CCTAGCAGGCCAATCTGGGTCACACAAGGCTTGA | 1.82 |
| AACTCTAGGTAAAAGTTCAGTGAATCCCGAGGAT | 1.42 |
| TTACCAAGGTGAAGGTCGTTGTTCCCTCTGTAGA | 1.32 |
| CCGACTGGTGCAGAAAGGTTACCATACCATCCGG | 0.429 |
| TCTATTAGTTGATGGGCAACCGACGAGTCCGTTT | 0.502 |
| GCTTACGGGTCAAAGGTTATTGCATGAATAGAAT | 5.75 |
| TCTTGTAGATCAAAGGTTAAGAACGCCGAAGCCT | 2.28 |
| TCAGACAGGTGAAGGTAACTCATGTACGCAGTCG | 1.03 |
| GCTATTAGTAGAAAGGGCAACCGAATGATTCTCG | 0.182 |
| CCAGACAGGTGAAAGGTAAGTCAGTCTGGTACGC | 0.575 |
| ACTCGGAGGACAAAGGTCAGAGATACGCCAGTGA | 4.08 |
| AGAATGAGGTTACCAAAGATCAGGGCAACGCTTG | 6.55 |
| CCGACTGGGGCAAAGGTTAGCATACTCAGTACGA | 0.762 |
| ATCTCTAAGTAAAGATAGTTCAGTGAATGCAAAT | 1.03 |
| GCTATTAGTTGAAAGGGCTACCGAATGATTCTCG | -0.291 |

| Sequence | PBM binding z-score |
| --- | --- |
| TCTTGTCGATCAATAGAGGTTAAGAAAGTGCGCT | 3.69 |
| ATCTCTTGGTAAAAGTTCAGTGAATCCCGAGGAT | 1.23 |
| CTAACTAGGTCAAGGACAGTGAATCTCCGCACGC | 2.43 |
| AGAATGAGGTTATTAAAATCAGGGAATTGCGGTC | 1.04 |
| ACAAGCAGGCCAAGGGTCACTCAAGATTAGTCCG | 2.92 |
| GATACAGGGTCAAGGCCCGAGTACGCGTATTGAT | 4.01 |
| ACTATTAGTTGACTTAGTGCAACCGATACGACGC | -0.0103 |
| CCGAGTAGGTTATGGGGCAGTCAGGCAACGGTGA | 0.326 |
| CCTACTGGGCCATTCAGAGGCCATTGATCATATG | -0.261 |
| ATCTCTGGGTAAGACTCAGTTCAGTGAAGAACGC | 0.209 |
| TCGAGTTGGTCACGGAGGTCACACACGACGGGTA | 3.24 |
| TTACCAAGGTGAACGTCGTTGATCCCTCTGTAGA | 0.802 |
| TCATATAGGTAAAGGTGAAAGTCGAACGATATGA | 1.27 |
| CTACTAAGGTGAACAAGGTCGTTGATTACTATTC | 1.76 |
| ATCTCTAGGCAAAAGTTCAGTGAATCCCGAGGAT | 0.757 |
| CAAACTAGGTCAAGGTAAAAGTCGGTTTGTGCCA | 2.52 |
| CAAACTAGGTCAGGGTCAAAGTCGGTTTGTGCCA | 4.32 |
| ATATGTAGGTTACAACCGGGTCATTCAGGCTATG | 4.01 |
| AGTCAATGTTCAGGACGAGGTAACGTAAAGCACG | -0.35 |
| ATATGTAGGTTAAGGGTCATCCAGGTTGGTTCGC | 5.03 |
